From PubChem BioAssay (NCI) come the findings set out here.

The panel holds about 83,000 compounds, 20% with a hit somewhere; the sample as a whole holds those more often.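 Testing used 96-well plates and a 48-hour single-concentration exposure. Example: -40 means 40% of the starting cells died.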 Calls of active or inactive are those of the source. The calls were made as follows: active = growth percent below 10; inactive = the rest.

This assay has as its system HT29 colon. Description: NCI-60 one-dose screen, 48 h (100 = growth as untreated, 0 = no growth, -100 = all killed). The settings on record: 10 µM unless noted.
Consider `Clc1ccccc1/C=C/c1nn2c(-c3ccncc3)nnc2s1`, for which the growth is 111% (inactive).
Next, `COc1ccc(/C=N/Nc2nc(Nc3ccccc3)nc(Nc3ccc(S(N)(=O)=O)cc3)n2)cc1`: 55.3% (inactive); `CS(=O)c1nccc(-c2c(-c3ccc(F)c(OCc4ccccc4)c3)nc3sccn23)n1` (stereo not drawn): 89.5% (inactive).
On to `COc1ccc(-c2cc(-c3cccc4ccccc34)n3c(n2)nc2ccccc23)cc1`, for which the growth was 33.8% (inactive).
Turning to `COc1ccc2c(c1)c(-c1nn3c(=O)cc(-c4ccccc4)nc3s1)cn2C`, the growth is 10.5% (inactive).
Consider `CC1(C)CC[C@]2(C(=O)N3CCCNCC3)CC[C@]3(C)C(=CC[C@@H]4[C@@]5(C)CCC(=O)C(C)(C)[C@@H]5CC[C@]43C)[C@H]2C1`, for which the growth is 102% (inactive).
In the case of `CCOC(=O)C1=C(C)Nc2nnc(Nc3ccccc3)n2C1c1ccccc1` (stereo not drawn), the growth was 79.4% (inactive).
In the case of `Cc1nc(-c2cc3ccccc3c(N3CCN(C)CC3)n2)cs1`, the growth is 96.4% (inactive).
Next, `Nc1n[nH]c2cccc(C#Cc3cccc(NC(=O)c4cccc(OC(F)(F)F)c4)c3)c12`: 36.1% (inactive); `COc1c([C@@H](CC(C)C)OC(C)=O)ccc2c1C(=O)OCc1cc(C)cc(O)c1O2`: 13.5% (inactive); `O=C1CSC(=O)N1Cc1cc2ccccc2nc1Cl`: 107% (inactive).
For the compound `O=C1Nc2ccc(Cl)cc2/C1=C/c1ccc(OCc2ccc(Br)cc2F)cc1`, the growth is 104% (inactive).
Turning to `COc1cc2oc(-c3cccc(NC(=O)c4cc(NC(=O)[C@H](C)N)ccc4Cl)c3)cc(=O)c2c(OC)c1OC`, the growth was 115% (inactive).
For the compound `COc1cc2oc(-c3cccc(NC(=O)c4cc(NC(=O)[C@H](C)NC(=O)OC(C)(C)C)ccc4C)c3)cc(=O)c2c(OC)c1OC`, the growth was 75.5% (inactive).
For the compound `C/C(=C(/C)C1CC1CCN(C(=O)c1ccc([N+](=O)[O-])cc1)S(=O)(=O)c1ccc(C)cc1)C1CCCCC1` (stereo not drawn), the growth is 99.2% (inactive).
Consider `CN1CCN(c2nc(-c3cnc4ccccc4n3)cc3ccccc23)CC1`, for which the growth was 21.3% (inactive).
Regarding `CCNC(=O)Oc1ccc(/C(=C(/C)c2ccccc2)c2ccc(OCCN3CCCC3)cc2)cc1`, the growth is 9.61% (active).
With `O=C(CSc1nnc(-c2cccs2)n1-c1ccccc1)Nc1ccc(F)cc1`, the growth was 101% (inactive).
With `NS(=O)(=O)Oc1ccc2nc(Nc3ccc(F)c(F)c3)ccc2c1`, the growth was 97.3% (inactive).
`C#C[C@]1(O)CC[C@H]2[C@@H]3CC=C4c5sc(Nc6cccc(C)n6)nc5CC[C@]4(C)[C@H]3CC[C@@]21C`: the growth was 37.7% (inactive).
For `COc1ccc([C@H]2[C@H](O)C(=O)N2c2cc(OC)c(OC)c(OC)c2)cc1O`, the growth was -18.4% (active).
`COc1cc(-c2nc(SCc3ccc(C)cc3)[nH]c(=O)c2C#N)ccc1OCc1ccccc1`: the growth was 109% (inactive).
Turning to `CCOC(=O)Nc1cccc(-n2cnc3cc(-c4ccc(O)cc4)ccc32)c1`, the growth was 5.49% (active).
Next, `COc1cc(O)c2c(c1)[C@H]1O[C@@H]1C[C@H](O)[C@H](O)C(=O)/C=C\C[C@H](C)OC2=O`: 12.6% (inactive); `CN1CCN(c2ccc(C(=O)/C=C/c3ccc(Cl)c(C(F)(F)F)c3)cc2)CC1`: 11.6% (inactive); `Cc1ccccc1NC1CC(=O)N(c2ccc(Cl)cc2Cl)C1=O` (stereo not drawn): 104% (inactive).
Regarding `C/C(=C(/c1ccc(O)cc1)c1ccc(OCCN(C)C)cc1)c1ccc(Cl)cc1`, the growth is -51.3% (active).
Take `C=CCn1c(SCC(=O)Nc2cccc(C(=O)/C=C/c3ccc(Cl)cc3)c2)nc2ccccc2c1=O`: the growth is 84.8% (inactive).
As for `Cc1nn(-c2ccc(Br)cc2)c2nc(CCl)[nH]c(=O)c12`, the growth was 104% (inactive).
In the case of `Cc1cc2nc(C(Cl)Cl)nc(-c3ccco3)n2n1`, the growth is 37.2% (inactive).
In the case of `C=CCn1c(SCC(=O)c2ccc(OC)cc2)nnc1-c1ccc(OC)cc1`, the growth was 108% (inactive).
Next, `ClC(Cl)c1nc(-c2cccs2)n2nc(-c3ccccc3)cc2n1`: -3.99% (active); `COc1cc2c3c(n(CCCNC4CCCCC4)c(=O)c2cc1OC)-c1cc2c(cc1C3=O)OCO2`: -69.2% (active).
Next, `C#CCOc1ccc(/C=N/Nc2nc(-c3cc(Cl)ccc3Cl)cs2)cc1`: 110% (inactive).
As for `CS(=O)(=O)c1ccc2c(c1)c1c(n2S(=O)(=O)c2ccc(Cl)cc2)CCCC1`, the growth was 5.37% (active).
Take `CC(=O)NC(C)(C)C(=O)N1CCC[C@H]1C(=O)NC(C)(C)C(=O)N[C@@H](C)C(=O)NC(C)(C)C(=O)NC(C)(C)C(=O)N[C@@H](CCC(N)=O)C(=O)NC(C)(C)C(=O)N[C@H](C(=O)NC(C)(C)C(=O)NCC(=O)N[C@@H](CC(C)C)C(=O)NC(C)(C)C(=O)N1CCC[C@H]1C(=O)N[C@H](C(=O)NC(C)(C)C(=O)NC(C)(C)C(=O)N[C@@H](CCC(N)=O)C(=O)N[C@@H](CCC(N)=O)C(=O)N[C@H](CO)Cc1ccccc1)C(C)C)C(C)C`: the growth was 27.4% [4.25 µM] (inactive).
With `Cc1cn(-c2cc(NC(=O)c3cncc(C#Cc4cnc5ccc(O[C@@H]6CCOC6)nn45)c3)cc(C(F)(F)F)c2)cn1`, the growth was -14% (active).
With `O=C(O)CNS(=O)(=O)c1ccc(Oc2ccc(S(=O)(=O)NCC(=O)O)cc2)cc1`, the growth is 99.3% (inactive).
